Test results taken from PubChem BioAssay AID1645872 (National Center for Advancing Translational Sciences (NCATS), 2021).
Results filed as inconclusive are left out. Values without a mark were called inactive. Active and inactive are the calls of the source. The call rests on the fitted dose curve; in most records, active means well fitted inhibition curve with a large enough effect; inconclusive means small, poorly fitted or top-dose-only effect; inactive means flat fitted curve, though single readings scatter. Numbered stars: 1 amine (or outer) side, 2 acyl side, 3 side chain; on linkers, the order of the positions; unused ones are H or OH. Peptide text beside a SMILES is read from it. CO = O=C([*:1])[*:2]

These molecules were tested against Papain (Carica papaya) (UniProt P00784) (assay: Confirmatory qHTS assay for inhibitors of the protease papain). Settings: papain Z-FR-AMC cleavage, fluorescence; series mostly up to 49.8 µM; activity, negative = inhibition: at the top concentration.
From the text: Principal Investigator: Sam Michael National Center for Advancing Translational Sciences, National Institutes of Health, Rockville, MD Current high-throughput screening (HTS) assay validation is often a manual process, though this can be enhanced by design-of-experiment approaches. An artificial intelligence-driven (AI/ML) assay optimization was developed as part of the NCATS A Specialized Platform for Innovative Research Exploration (ASPIRE) Initiative to accelerate preclinical drug discovery. We describe the development of an autonomous Cloud-based computational driven assay optimization system using the Kebotix adaptive optimization algorithm. The Kebotix Bayesian optimization algorithm identify and test the global optimum of the full 294 design-of-experiment (DOE) with a high optimization probability > 95%, and achieved a five-fold reduction in costs for reagents and lab supplies and HTE run-time. The proposed algorithm found suitable conditions for optimal assay performance. A cell-free assay for papain protease activity was chosen for proof-of-concept. This assay was ideal because its low cost and suitable for large amount of experiments, and previous NCATS experience would allow for historical comparisons. […] Described herein is the results of the papain qHTS assay.
PROTOCOL TABLE SEQUENCE No. (e.g., 1, 2, 3, etc.); PARAMETER (e.g., Cells, Incubation, Reagent, etc.); VALUE and DESCRIPTION. 1; Reagent; 3 uL; 4/3x Enzyme solution (working concentration of 5 nM) or 3 uL buffer 2; Compounds; 17 nL; library compounds and controls (working concentration of 169 nM - […]) 3; Time; 15 min; room temperature incubation 4; Reagent; 1 uL; 4x 2 uM Z-FR-AMC substrate 5; Centrifugation; 1000 rpm; 15 sec centrigure 6; Detection; Fluorescence Read 1; ViewLux plate reader 7; Time; 10 min; room temperature incubation 8; Detection; Fluorescence Read 2; ViewLux plate reader NOTES (numbers refer to Sequence numbers above; values are from representative experiments) 1; Dispense 3 uL of [4/3x] 5 nM Papain-buffer solution in medium-binding black solid-bottom Greiner plates (789176-F); columns 1-2 and […]. Dispense 3 uL of assay buffer (100 mM Na-acetate pH 5.5, 5 mM DL-Cysteine, 0.01% Tween20) to columns 3 and 4. 2; Compounds are single pin-transferred (17 nL) for a final concentration range of 0.664 nM - 39.2 uM. 3; Room temperature incubation. 4; Dispense 1 uL of [4x] 2 uM Z-FR-AMC substrate solution into the assay plate, columns 1 - 48. 5; Centrifuge the assay plate to remove bubbles. 6; Initial fluorescence signal (Read 1) is obtained using the ViewLux plate reader (PerkinElmer) equipped with a 340(30) nm excitation filter; 450(20) nm emission filter; 2 sec exposure time at energy set to 2000. 7; Room temperature incubation in the dark. 8; Final fluorescence signal (Read 2) is obtained using the ViewLux plate reader (PerkinElmer) equipped with a 340(30) nm excitation filter; 450(20) nm emission filter; 2 sec exposure time at energy set to 2000.

Chain of Papain (Carica papaya) (P00784 whole entry, looked up): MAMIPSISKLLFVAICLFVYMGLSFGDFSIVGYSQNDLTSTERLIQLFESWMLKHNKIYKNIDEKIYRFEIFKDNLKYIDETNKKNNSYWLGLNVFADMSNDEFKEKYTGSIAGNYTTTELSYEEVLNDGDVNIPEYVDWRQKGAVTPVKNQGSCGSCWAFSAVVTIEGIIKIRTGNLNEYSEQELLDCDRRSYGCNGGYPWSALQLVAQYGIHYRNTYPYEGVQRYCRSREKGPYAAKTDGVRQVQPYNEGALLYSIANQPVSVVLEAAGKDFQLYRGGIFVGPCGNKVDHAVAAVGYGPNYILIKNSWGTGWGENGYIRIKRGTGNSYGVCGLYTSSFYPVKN

Row | SMILES | Potency | activity, negative = inhibition [%]
1 | Cc1cccc(Nc2nc(C#N)nc(NC3CCCC3)n2)c1 | 64.7 nM (active) | –
2 | O=c1oc(Cl)c(Cl)c2ccccc12 | – | -8.82
3 | N#Cc1nc(Nc2cc(F)cc(F)c2)nc(NC2CCCC2)n1 | 162 nM (active) | –
4 | N#Cc1nc(Nc2ccccc2)nc(NC2CCCC2)n1 | 81.4 nM (active) | –
5 | CC(C)C[C@H](NC(=O)[C@@H](NC(=O)N[C@@H](Cc1ccccc1)C(=O)O)[C@H]1CCN=C(N)N1)C(=O)N[C@H](C=O)Cc1ccccc1 | 10.2 nM (active) | –
6 | N#Cc1nc(Nc2cccc(F)c2)nc(NC2CCCC2)n1 | 115 nM (active) | –
7 | CC(=O)N[C@@H](CC(C)C)C(=O)N[C@@H](CC(C)C)C(=O)N[C@H](C=O)CCCN=C(N)N | 10.2 nM (active) | –
8 | N#Cc1nc(Nc2ccc(F)cc2)nc(NC2CCCC2)n1 | 102 nM (active) | –
9 | CCOc1nc(C#N)nc(N2CCCCC2)n1 | 182 nM (active) | –
10 | COc1cccc(Nc2nc(C#N)nc(NC3CCCC3)n2)c1 | 57.6 nM (active) | –
11 | CC(C)C(NC(=O)C(CCCN=C(N)N)NC(=O)NC(Cc1ccccc1)C(=O)O)C(=O)NC(C=O)CCCN=C(N)N (stereo not drawn) ({Phe-CO}-Arg-Val-Arg-aldehyde; configuration not given here) | 12.9 nM (active) | –
12 | COc1ccc(Nc2nc(C#N)nc(NC3CCCC3)n2)cc1 | 102 nM (active) | –
13 | N#Cc1nc(Nc2cccc(Cl)c2)nc(NC2CCCC2)n1 | 289 nM (active) | –
